# From PubChem BioAssay
# Shown are actives, neighbours in structure and some others; about 8.3% of the full set was active somewhere.
# Giardia FBPA inh-1 = qHTS Assay for Inhibitors of Fructose-1,6-bisphosphate Aldolase from Giardia Lamblia | purified Giardia FBPA | Potency, µM (highest dose often 59.6 µM), hits mostly inhibitors | 290,000 compounds, 0.71% hits | AID 2451, 2010; further: nearly all actives have a fitted effect of over 55% in size
# Target sequence (A8B2U2 whole entry, looked up): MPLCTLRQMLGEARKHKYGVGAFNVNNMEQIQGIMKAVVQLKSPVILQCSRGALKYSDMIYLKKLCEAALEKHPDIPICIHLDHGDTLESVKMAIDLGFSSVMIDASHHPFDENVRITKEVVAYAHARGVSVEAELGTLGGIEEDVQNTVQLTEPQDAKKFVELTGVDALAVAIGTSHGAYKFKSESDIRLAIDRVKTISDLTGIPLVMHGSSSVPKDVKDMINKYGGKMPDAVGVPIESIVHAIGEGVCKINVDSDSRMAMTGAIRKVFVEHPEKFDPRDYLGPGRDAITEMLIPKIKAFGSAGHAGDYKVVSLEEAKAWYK
#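 40 nM FBPA preincubated 10 min at RT with compound (up to 57.5 uM final), then substrate plus GAPDH/TPI/NAD/arsenate coupling and diaphorase/resazurin added. Fluorescence read after 20 min at RT, 525/598 nm.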
# FMDV inh = High Throughput Screening for Foot and Mouth Disease Virus Antivirals | FMDV antiviral cell-based qHTS | Potency, µM (top dose mostly 57.9 µM), actives largely listed as inhibitors | 410,000 compounds, 1.2% hits; calls by dose curve; tested in HEK293T cells; further: read-out not given here; nearly all actives have a fitted effect of over 45% in size
# HCV inhibitor = qHTS Assay for Inhibitors of Hepatitis C Virus (HCV); Potency, µM (doses to about 41.8 µM), usual class: inhibitors; Huh7.5.1 HCVcc-Cre infection, luciferase reporter, 44 h; 340,000 compounds, 3.4% hits
#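 Infectious HCVcc-Cre (~0.5 moi) was added to cells just after compound, with cells seeded 4 h earlier at 1,000 per well. Luciferase activity after 44 h culture reported infection; substrate was incubated 15 min at room temperature before reading.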
# Lassa entry inh = qHTS for Inhibitors of binding or entry into cells for Lassa Virus | Lassa virus pseudotype entry inhibition, cell reporter | Potency, µM (highest dose often 37.9 µM), actives largely listed as inhibitors | 300,000 compounds, 1.2% hits | AID 540256, 2011; calls by dose curve; tested in HEK293 cells; further: nearly all actives have a fitted effect of over 50% in size
# HCMV antiviral = qHTS Assay for inhibitors of the human cytomegalovirus (HCMV); HFF cells, HCMV-luciferase reporter, 72 h; active compounds read low; activity change, negative = inhibition, % at 57.5 µM; 410,000 compounds, 4.5% hits; AID 1259415, 2018; in the data active means activity change below about -60%; inconclusive means no clear call, values can overlap the other calls; inactive means above about -39%
#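 Luciferase read-out from HCMV-luciferase-infected HFFs (MOI 1 PFU/cell) 72 h post infection at 37C; compounds added after 16 h cell attachment; activity normalized between buffer-only basal and Salinomycin (10uM) inhibitor controls.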
# Marburg entry inh = qHTS for inhibitors of binding or entry into cells for Marburg Virus; Marburg virus pseudotyped entry inhibition, cell reporter; Potency, µM (doses to about 37.8 µM), usual class: inhibitors; 300,000 compounds, 1.8% hits; AID 540276, 2011; calls by dose curve; tested in HEK293 cells
# Giardia growth = qHTS Assay for Inhibitors of Fructose-1,6-bisphosphate Aldolase from Giardia Lamblia: Giardia lamblia growth inhibition; shares compounds with Giardia FBPA inh-1; 1,500 compounds, 5% hits; Giardia lamblia trophozoite growth inhibition; Potency, µM (top dose mostly 57.5 µM), actives largely listed as inhibitors;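 further: trophozoites exposed to compound for 48 h at 37 °C; nearly all actives have a fitted effect of over 70% in size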
# Mammalian tox = qHTS Assay for Inhibitors of Fructose-1,6-bisphosphate Aldolase from Giardia Lamblia: Mammalian cellular toxicity; Potency, µM (highest dose often 57.5 µM), usual class: inhibitors; 1,500 compounds, 4% hits; AID 2786, 2010; mammalian cell viability counter-screen, qHTS; shares compounds with Giardia FBPA inh-1;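 further: Chinese hamster ovary cells used as mammalian cytotoxicity surrogate; viability measured as cellular ATP by luminescence; compound exposure lasted 48 h before reading; nearly all actives have a fitted effect of over 60% in size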
# Giardia FBPA inh-2 = qHTS Assay for Inhibitors of Fructose-1,6-bisphosphate Aldolase from Giardia Lamblia: Primary screen confirmation. purified Giardia aldolase enzyme activity, qHTS. 1,500 compounds, 5% hits. shares compounds with Giardia FBPA inh-1. Potency, µM (series often up to 57.5 µM), most hits filed as inhibitors; further: nearly all actives have a fitted effect of over 45% in size
# Rabbit FBPA inh = qHTS Assay for Inhibitors of Fructose-1,6-bisphosphate Aldolase from Giardia Lamblia: Rabbit FBPA Selectivity; shares compounds with Giardia FBPA inh-1; Rabbit muscle FBPA enzyme inhibition, selectivity counter-screen; Potency, µM (series often up to 57.5 µM), most hits filed as inhibitors; 1,500 compounds, 4% hits; AID 2794, 2010; further: nearly all actives have a fitted effect of over 60% in size
# GAPDH coupling = qHTS Assay for Inhibitors of Fructose-1,6-bisphosphate Aldolase from Giardia Lamblia: Coupling assay counterscreen confirmation; shares compounds with Giardia FBPA inh-1; GAPDH coupling enzyme counterscreen, biochemical, qHTS; Potency, µM (highest dose often 57.5 µM), most hits filed as inhibitors; 1,500 compounds, 6% hits; AID 2795, 2010; further: nearly all actives have a fitted effect of over 55% in size
# Numbers stand for hits; – = inactive; ? = inconclusive; · = no result shown; [ ] = dose if it differs, or a comment. Unless noted, the call rests on the fitted dose curve; in most records, active means well fitted curve in the direction sought with a large enough effect; inconclusive means small, poorly fitted or top-dose-only effect, or another doubt; inactive means no such curve, though single readings can be large; an effect the other way counts as inactive or inconclusive.
SMILES,Giardia FBPA inh-1,FMDV inh,HCV inhibitor,Lassa entry inh,HCMV antiviral,Marburg entry inh,Giardia growth,Mammalian tox,Giardia FBPA inh-2,Rabbit FBPA inh,GAPDH coupling
Cc1cc2c(SCC(=O)NC3CCCCC3)ncnc2s1,–,–,–,–,–,–,·,·,·,·,·
CC(=O)Nc1cccc(NC(=O)c2cccc(S(=O)(=O)N3CCN(Cc4ccccc4)CC3)c2)c1,·,–,?,–,–,–,·,·,·,·,·
COCOc1cc(OC)ccc1C(=O)C=Cc1ccc([N+](=O)[O-])cc1,·,·,·,?,·,–,·,·,·,·,·
C=CCSc1n[nH]c(-c2cccs2)n1,12.6µM,–,–,·,–,·,–,–,–,–,–
Cc1cc(N2CCN(c3cccc(C(F)(F)F)c3)CC2)n2ncnc2n1,–,–,–,–,–,–,·,·,·,·,·
Cc1[nH]n(-c2ccccc2)c(=O)c1/C=N/O,15.8µM,·,–,–,–,–,?,–,–,–,–
COc1cccc(/C=C/C(=O)NNC(=O)CCN2CCN(Cc3ccccc3)CC2)c1,–,–,–,–,–,?,·,·,·,·,·
CCN(CC)c1ccc(N=C2C(=O)Nc3ccccc32)cc1,–,–,?,–,-96.1,?,–,–,0.259µM,?,0.73µM
O=c1[nH]c(CSc2cccc[n+]2[O-])nc2ccccc12,14.1µM,–,–,·,–,·,–[10.4 µM],–,–,–,–
O=C(CNCc1ccccc1)Nc1cccc(Cl)c1Cl,15.8µM,–,–,?,–,–,–,–,–,–,–
O=C(N/N=C\c1cccc(Cl)c1)c1n[nH]c2c1CCCC2,–,–,–,?,–,?,·,·,·,·,·
COc1cccc(NC(=O)c2cc(-c3ccccn3)nc3ccccc23)c1,·,–,?,–,–,–,·,·,·,·,·
Cc1cccc(N(CC(=O)N/N=C/c2cc([N+](=O)[O-])ccc2Cl)S(C)(=O)=O)c1C,17.7µM,–,–,–,·,–,–,–,–,–,?
Nc1c2ccccc2nc2c(O)cccc12,–,·,·,·,·,·,·,·,·,·,·
CCN(Cc1ccc(NC(C)=O)cc1)CC1CCCN(CCc2cccc(F)c2)C1 (centres undefined),–,–,?,·,–,·,·,·,·,·,·
O=C(Oc1ccccc1)N1CCC[C@@]2(CCN(c3ccccc3)C2)C1,–,–,·,·,·,·,·,·,·,·,·
COC(=O)c1cc2sc(C)cc2n1Cc1nc(-c2ccc(C)cc2)oc1C,·,–,·,·,–,–,·,·,·,·,·
COc1ccc([N+](=O)[O-])c(OC)c1C(=O)NC(=O)Nc1nc(C)cc(C)n1,–,–,–,–,–,–,·,·,·,·,·
Cc1cc(C)c2nc(-c3ccccn3)cc(C(=O)NCCc3ccc(S(N)(=O)=O)cc3)c2c1,18µM,–,–,–,–,–,–[10.4 µM],–,–,–,–
O=C(CSc1ncnc2nc[nH]c12)c1ccc(Cl)cc1,14.1µM,–,–,·,–,·,–[10.4 µM],–,–,–,–
O=C(Nc1ccc(F)cc1)[C@H](Cc1ccccc1)N1Cc2ccccc2C1=O,·,–,·,–,–,–,·,·,·,·,·
COC(=O)Nc1sc2c(c1C(N)=O)CCC(C)C2 (centres undefined),8.89µM,–,?,?,–,–,–,–,?,?,?
CC(=O)N1CCN(C(=O)CSc2nc3c(cnn3-c3ccccc3)c(=O)[nH]2)CC1,39.8µM,–,–,–,–,–,?,–,–,–,–
Nc1ccc2nc(CCCCc3nc4ccccc4[nH]3)[nH]c2c1,13µM,–,–,·,–,·,–,–,–,–,–
COc1ccc(CC(=O)Nc2cc(S(=O)(=O)N3CCOCC3)ccc2N2CCCC2)cc1OC,·,–,–,–,–,–,·,·,·,·,·
CCc1nnc(NC(=O)CN2CCN(Cc3cccc(OC)c3)CC2)s1,3.16µM,–,–,–,–,–,?,–,–,–,–
O=C(Cn1nnc(N2CCOCC2)n1)NN=Cc1ccccc1Cl,·,·,·,·,–,·,·,·,·,·,·
C/C(CS(=O)(=O)c1ccc(Cl)cc1)=N/NC(N)=S,15.8µM,–,–,?,–,–,–[10.4 µM],–,–,–,–
O=C(Nc1ccc(Nc2ccccc2)cc1)c1ccc(Cl)cc1,·,–,?,·,?,·,·,·,·,·,·
COC(=O)Cc1c(O)ccn(CCc2c[nH]c3ccccc23)c1=O,–,–,–,·,?,·,·,·,·,·,·
